Pol kappa inh: DNA polymerase kappa (human) inhibition; Potency, µM (series often up to 107 µM), without a hit: at the top dose activity, negative = inhibition, hits mostly inhibitors; purified Pol kappa, fluorescent DNA synthesis assay, 10 min; AID 588579; hit rate 0.53% among 400,000; note: % is set by controls: 0 for no effect and ±100 for the full control effect
Target sequence (Q9UBT6 whole entry, looked up): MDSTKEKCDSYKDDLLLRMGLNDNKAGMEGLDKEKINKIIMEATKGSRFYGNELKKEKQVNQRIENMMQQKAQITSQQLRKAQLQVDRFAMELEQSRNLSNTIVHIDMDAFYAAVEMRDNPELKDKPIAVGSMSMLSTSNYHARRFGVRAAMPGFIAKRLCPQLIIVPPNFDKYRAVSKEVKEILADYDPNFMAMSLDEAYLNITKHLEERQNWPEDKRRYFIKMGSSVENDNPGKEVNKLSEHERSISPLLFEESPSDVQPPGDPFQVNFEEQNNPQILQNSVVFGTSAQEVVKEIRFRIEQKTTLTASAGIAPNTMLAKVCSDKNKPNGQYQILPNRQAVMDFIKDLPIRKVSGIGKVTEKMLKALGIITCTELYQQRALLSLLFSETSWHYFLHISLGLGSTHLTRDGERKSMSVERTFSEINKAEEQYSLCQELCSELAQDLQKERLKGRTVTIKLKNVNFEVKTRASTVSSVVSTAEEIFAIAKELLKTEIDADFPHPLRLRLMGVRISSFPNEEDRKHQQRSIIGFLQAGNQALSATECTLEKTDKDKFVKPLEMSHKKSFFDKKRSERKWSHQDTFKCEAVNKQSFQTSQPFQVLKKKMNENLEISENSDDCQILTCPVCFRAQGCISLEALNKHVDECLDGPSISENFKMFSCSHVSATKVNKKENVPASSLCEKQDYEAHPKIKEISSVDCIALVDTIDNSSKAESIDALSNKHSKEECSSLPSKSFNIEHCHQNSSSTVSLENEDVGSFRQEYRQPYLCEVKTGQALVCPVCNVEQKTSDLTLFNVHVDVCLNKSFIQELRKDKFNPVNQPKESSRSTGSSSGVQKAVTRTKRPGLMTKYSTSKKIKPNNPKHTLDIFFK
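Inhibition of 10 nM Pol kappa is measured by a fluorescent read-out at 0 and 10 min following addition of 50 nM substrate (final), with a 15-min room-temperature compound preincubation.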
Pol eta inh: inhibitors of human DNA polymerase eta | recombinant Pol eta, fluorescent DNA replication assay | Potency, µM (titrated, usually from 114 µM), for the others: at the highest dose activity change, negative = inhibition, actives largely listed as inhibitors | Q9Y253 | hit rate 1.2% among 390,000; note: % is set by controls: 0 for no effect and ±100 for the full control effect
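Pol eta (10 nM) was preincubated with compounds for 15 min at room temperature, after which fluorescent replication substrate (50 nM final) was added to start the reaction. Fluorescence was read kinetically at 0 and 10 min.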
TDP1 inh: inhibitors of human tyrosyl-DNA phosphodiesterase TDP1; Q9NUW8; recombinant TDP1, AlphaScreen DNA substrate cleavage; Potency, µM (top dose mostly 130 µM), for inactives: top-dose activity change, negative = inhibition, most hits filed as inhibitors; hit rate 0.28% among 350,000; AID 485290; note: % is set by controls: 0 for no effect and ±100 for the full control effect; nearly all actives have a fitted effect of over 40% in size
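E. coli-derived human Tdp1, 1 nM final. Cpd preinc 15 min RT; substrate 15 nM final, 5 min RT; AS bead mix 10 ug/ml final, 10 min RT. Signal loss = tyrosine-FITC cleavage. No-enzyme wells = max signal.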
FEN1 inhibitor: inhibitors of human flap endonuclease 1. Potency, µM (titrated, usually from 114 µM), for the others: at the highest dose activity change, negative = inhibition, hits mostly inhibitors. Recombinant FEN1 flap cleavage, fluorescence, 15 min. hit rate 0.35% among 390,000; note: % is set by controls: 0 for no effect and ±100 for the full control effect; nearly all actives have a fitted effect of over 65% in size
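With each library titrated from low to high concentration, compounds met 10 nM FEN1 for 15 min at room temperature before 50 nM substrate was added; readings at 0 and 15 min fed four-parameter Hill curve fits.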
POLB inh: inhibitors of human DNA polymerase beta; Pol beta primer extension/strand displacement, fluorescence kinetic; Potency, µM (highest dose often 114 µM), for inactives: top-dose activity change, negative = inhibition, most hits filed as inhibitors; hit rate 1.3% among 340,000; note: % is set by controls: 0 for no effect and ±100 for the full control effect
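Pol beta (10 nM) was preincubated with compound for 15 min at room temperature. The reaction was then started with 50 nM substrate and read immediately and after a further 10 min at room temperature.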
Pol iota inh: DNA polymerase iota (human) inhibition | Q9UNA4 | Pol iota fluorescent replication assay, 10 min | Potency, µM (highest dose often 115 µM), without a hit: at the highest dose activity, negative = inhibition, usual class: inhibitors | hit rate 1% among 390,000 | AID 588590
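Fluorescent replication assay read twice, at 0 min and 10 min after adding 50 nM (final) substrate. Enzyme (10 nM) and compounds were first incubated 15 min at room temperature; enzyme-free buffer wells were negative controls.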
* hit, by the source's call; [ ] = remark or other dose. Rows were chosen to be rich in hits. Some 2.4% of all compounds tested hit in one or more screens of this group. Calls come from the whole dose curve; as a rule, active = well fitted curve in the direction sought with a large enough effect; inconclusive = small, poorly fitted or top-dose-only effect, or another doubt; inactive = no such curve, though single readings can be large; an effect the other way counts as inactive or inconclusive. Potency is the fitted concentration of half-maximal effect.

What do the screens show for `O=Nc1[nH]c(=O)c(/C=C(\O)c2ccccc2)nc1NO`?
Pol kappa inh: -16.7%; Pol eta inh: inconclusive; FEN1 inhibitor: inconclusive; POLB inh: inconclusive; Pol iota inh: 3.98µM*

Results for COc1ccc(-n2ncc3c(N4CCC(C(N)=O)CC4)ncnc32)cc1 ?
Pol kappa inh: -11.2%; Pol eta inh: -23.1%; TDP1 inh: 2.9%; FEN1 inhibitor: -5.5%; POLB inh: inconclusive; Pol iota inh: 0.9%

Results for O=S(=O)(c1ccc2c(c1)OCCO2)N1CCN(S(=O)(=O)c2ccccc2F)CC1 ?
TDP1 inh: 1.8%

What do the screens show for `COc1ccccc1OCC(=O)Nc1nnc(-c2ccco2)s1`?
Pol kappa inh: -7.0%; Pol eta inh: inconclusive; TDP1 inh: -1.0%; FEN1 inhibitor: -13.6%; POLB inh: 35.5µM*; Pol iota inh: inconclusive

What do the screens show for `O=[N+]([O-])c1ccccc1S(=O)(=O)N1CCSCC1`?
Pol kappa inh: 2.3%; Pol eta inh: 89.1µM*; TDP1 inh: -0.3%; FEN1 inhibitor: -15.1%; Pol iota inh: 17.3%

How did COc1ccc(CN(Cc2ccccc2)C(=O)c2ccccc2N)cc1COc1ccc(NC(C)=O)cc1 do in these assays?
TDP1 inh: 1.0%

Results for O=C(NNC(=O)c1ccc2ccccc2c1)Nc1ccc(F)cc1 ?
Pol kappa inh: -3.5%; Pol eta inh: -15.2%; TDP1 inh: -0.3%; FEN1 inhibitor: -5.0%; POLB inh: 44.7µM*; Pol iota inh: inconclusive

How did O=C(N/N=C/c1cc(Br)c(Br)o1)c1cccnc1 do in these assays?
Pol kappa inh: inconclusive; Pol eta inh: 11.2µM*; TDP1 inh: -5.4%; FEN1 inhibitor: 1.3%; POLB inh: 31.6µM*; Pol iota inh: inconclusive

What do the screens show for `O=[n+]1c2c(n([O-])c3cc(F)ccc31)CCCC2`?
Pol kappa inh: 3.0%; Pol eta inh: -7.6%; TDP1 inh: -2.8%; FEN1 inhibitor: -1.3%; POLB inh: 32.8%; Pol iota inh: 50.4%

What do the screens show for `O=[N+]([O-])c1ccc(Cl)c(-c2ccc(/C=N/c3c(-c4ccco4)nc4ccccn34)o2)c1`?
Pol kappa inh: -12.5%; Pol eta inh: -21.8%; TDP1 inh: 2.0%; FEN1 inhibitor: -1.0%; POLB inh: 50.1µM*; Pol iota inh: inconclusive

Results for CCc1cccc(NC(=O)c2cc3c(s2)-c2ccccc2OC3)c1 ?
Pol kappa inh: -9.3%; Pol eta inh: -10.5%; TDP1 inh: -14.6%; FEN1 inhibitor: -14.9%; POLB inh: inconclusive; Pol iota inh: -3.7%

What do the screens show for `COc1ccc(C=CC(=O)c2ccc(OCc3ccccc3)c(OC)c2)cc1OC`?
Pol eta inh: -9.7%

What do the screens show for `O=C(NC(=S)Nc1c(Cl)ccc2nsnc12)c1ccco1`?
Pol kappa inh: -24.4%; Pol eta inh: -4.5%; TDP1 inh: -5.3%; FEN1 inhibitor: -13.3%; POLB inh: 10.1%; Pol iota inh: 25.1µM*

Results for O=[N+]([O-])c1cccc2c[nH]nc12 ?
Pol kappa inh: 12.6µM*

What do the screens show for `Cc1ccc[n+](-c2[nH]c(=O)sc2/C=N/N=C(\[O-])c2cccnc2)c1`?
Pol kappa inh: -11.9%; Pol eta inh: -9.7%; TDP1 inh: 50.1µM*; FEN1 inhibitor: 14.7%; POLB inh: 1.8%; Pol iota inh: 2.8%

What do the screens show for `Cc1ccc2cc(C#N)c(SCC(=O)NCc3ccco3)nc2c1`?
Pol kappa inh: -42.7%; Pol eta inh: inconclusive; TDP1 inh: -3.0%; FEN1 inhibitor: 1.6%; POLB inh: 22.4µM*; Pol iota inh: inconclusive

What do the screens show for `Nc1cccc2c1C(=O)N(C(=O)/C=C/c1cccc(F)c1)C2=O`?
Pol kappa inh: -11.3%; Pol eta inh: inconclusive; TDP1 inh: 2.6%; FEN1 inhibitor: 6.8%; POLB inh: 13.9%; Pol iota inh: inconclusive

Results for COC(=O)CCCC1=CC2=CC(=O)C(C)(OC(=O)c3cnc4ccccc4n3)C(=O)C2=CO1 (configuration not stated) ?
TDP1 inh: -1.2%

How did CC(C)Cn1c(/C=C/c2ccco2)nc2ccccc21 do in these assays?
Pol kappa inh: -14.1%; Pol eta inh: -6.5%; TDP1 inh: 8.1%; FEN1 inhibitor: -1.4%; POLB inh: 28.2µM*; Pol iota inh: 20.2%

What do the screens show for `COC(=O)C(CCSC)Nc1ncnc2onc(-c3ccc(F)cc3)c12` (configuration not stated)?
Pol kappa inh: -0.5%; Pol eta inh: 1.9%; TDP1 inh: 5.9%; FEN1 inhibitor: 10.8%; POLB inh: -10.8%; Pol iota inh: -2.8%

Results for C[n+]1cc2c3c(ccc2c2ccc4cc5c(cc4c21)OCO5)OCO3 ?
Pol kappa inh: -10.5%[60.1 µM]; Pol eta inh: inconclusive; TDP1 inh: 13.7%; FEN1 inhibitor: 11.2µM*; POLB inh: 7.94µM*; Pol iota inh: 28.2µM*

How did Cc1cc(C)n2nc3nc(N4CCCCC4)nc(-c4ccco4)c3c2n1 do in these assays?
Pol kappa inh: 31.6µM*; Pol eta inh: 10µM*; TDP1 inh: -4.1%; FEN1 inhibitor: inconclusive; POLB inh: 10µM*; Pol iota inh: inconclusive

How did CCOCCCNC(=O)C(c1ccc(OC)cc1)N(Cc1cccs1)C(=O)c1ccc(NC(C)=O)cc1 (configuration not stated) do in these assays?
Pol kappa inh: -17.8%; Pol eta inh: -8.0%; TDP1 inh: 2.9%; FEN1 inhibitor: -3.1%; POLB inh: -11.3%; Pol iota inh: -4.0%

What do the screens show for `O=C(CSCc1cnn(-c2ccccc2)c1-n1cccc1)NCc1ccccc1F`?
Pol kappa inh: -19.8%; Pol eta inh: -14.3%; TDP1 inh: -2.9%; FEN1 inhibitor: 12.1%; POLB inh: -5.0%; Pol iota inh: 5.5%

What do the screens show for `COc1cc(CCNC2=CC(=O)c3ncccc3C2=O)ccc1O`?
Pol kappa inh: -11.7%; Pol eta inh: 15.8µM*; FEN1 inhibitor: -8.6%; Pol iota inh: 28.2µM*

How did CC[C@H](C)[C@@H]1NC(=O)c2cc([N+](=O)[O-])cc(I)c2NCC[C@@H](C(N)=O)NC(=O)[C@H](CCCN=C(N)N)NC1=O do in these assays?
Pol kappa inh: 8.2%; Pol eta inh: -10.3%; TDP1 inh: 1.3%; FEN1 inhibitor: -18.5%; POLB inh: 0.2%; Pol iota inh: 12.2%

How did C/C=C\C(=O)N(CC)c1ccccc1C do in these assays?
Pol kappa inh: -5.2%[12 µM]; TDP1 inh: 7.2%[21 µM]

What do the screens show for `C#C[C@@]1(O)CC[C@@H]2[C@@H]3CCC4=CC(=O)CC[C@@H]4[C@H]3CC[C@]21C`?
Pol kappa inh: -2.0%[12 µM]; TDP1 inh: 5.7%[56.1 µM]

Results for O=C(CCn1c(=O)c2sccc2n(CC(=O)NCc2ccco2)c1=O)NCc1ccccc1 ?
Pol kappa inh: 1.5%; Pol eta inh: -8.4%; TDP1 inh: 3.1%; FEN1 inhibitor: 12.3%; POLB inh: -17.3%; Pol iota inh: inconclusive

Source: PubChem (National Center for Advancing Translational Sciences (NCATS))
